The structures appear in SMILES notation. Out of some 330,000 compounds screened, about 940 (0.28%) were called active. The sample as a whole holds a higher share of actives than the screen did. A number with no mark means an inactive call. No stated cut-off is given here; in the data, active means inhibition above about 12%; inactive means the rest.

A short description of this test: growth inhibition of E. coli expressing H. pylori AddAB, primary screen, AddAB inhibitor project, absorbance (AID 435030).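 Further: 0% = vehicle wells of infected cells.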 Particulars: at 11.9 µM, stronger effect = higher value.
In the case of `Cc1noc(NS(=O)(=O)c2ccc(NC(=O)C34CCC(CC3)C4)cc2)c1C`, the inhibition is 1.62%. Regarding `COc1ccc(CNC(=O)C[C@H]2C[C@H](C(=O)N3CCOCC3)[C@@]3(C)c4[nH]c5cc(CCC(=O)N(C)C)ccc5c4CCN3C2=O)cc1OC`, the inhibition was -1.37%. For the molecule `O=C(Nc1cccc(O)c1)c1ccc(C(=O)c2ccccc2)o1`, the inhibition was 1.45%.

For `Cc1ccc(Cn2c(=N)c(S(=O)(=O)c3ccc(C)cc3)cc3c(=O)n4ccccc4nc32)cc1`, the inhibition was 1.33%.

Consider `CCn1c(=S)sc2c(=O)n(CC(=O)Nc3ccc(OC)cc3)c(C)nc21`, for which the inhibition was 0.15%. Turning to `COc1ccc(CNC(=O)CN(c2ccc(OC)c(Cl)c2)S(=O)(=O)c2ccc(C)cc2)cc1`, the inhibition was 0.77%. The figure for `O=C(OCC(=O)N1CCN(C(=O)c2ccco2)CC1)c1c(Cl)cccc1Cl` is 1.58%; for `O=C(N=C1SC2CS(=O)(=O)CC2N1c1cc(Cl)ccc1Cl)C1CC1` (stereo not drawn) it is 1.12%; for `Cc1ccc(Sc2ccncc2S(N)(=O)=O)cc1` it is 4.14%.

Regarding `O=[N+]([O-])c1ccc(N=Cc2c(O)ccc3ccccc23)cc1`, the inhibition is 39.5% (active). With `O=C(CC(O)(C(F)(F)F)C(F)(F)F)Nc1ccc(Cl)c(Cl)c1`, the inhibition is 18.6% (active).

`Cc1onc(NC(=O)c2ccc([N+](=O)[O-])o2)c1Br`: the inhibition was 9.34%. As for `CS(=O)(=O)c1ccc(Cl)c(NC(=O)COC(=O)c2ncc(Cl)c(Cl)c2Cl)c1`, the inhibition was 1.36%. Then `Cc1cc(C)n(-c2nnc(N3CCN(c4ccccc4)CC3)nn2)n1`, with 1.11%.

In the case of `Cc1ccc(-c2nnc(CN3CCN(C)CC3)o2)cc1`, the inhibition is -0.67%. The figure for `Cc1noc(C)c1C(=O)OC(C)C(=O)Nc1ccc2c(c1)OCO2` (stereo not drawn) is 1.01%; for `Nc1nonc1-n1nnc(C(=O)N/N=C/c2ccccc2O)c1CN1CCCC1` it is 4.54%. The figure for `Cc1ccc(NC(=O)CN(C)C(=O)COC(=O)C(C)(C)Oc2ccc(Cl)cc2)cc1` is 1.52%; for `Cc1csc(NC(=O)C2CCCN2C(=O)OCC(C)C)n1` (stereo not drawn) it is 0.97%; for `CC1C(=O)N2CCCc3cc(S(=O)(=O)NCc4ccc(F)cc4)cc1c32` (stereo not drawn) it is -1.44%. With `Cc1ccc(S(=O)(=O)c2ccc(Cl)cc2)cc1S(=O)(=O)NC(C(=O)O)C(C)C` (stereo not drawn), the inhibition is 3.7%. With `CCOc1ccc(N(CC(=O)Nc2ccccc2F)S(=O)(=O)c2c(C)[nH]c(=O)[nH]c2=O)cc1`, the inhibition is 3.71%.

Take `CCN1/C(=C\c2ccc3ccccc3[n+]2CC)Sc2cc(C)ccc21`: the inhibition was 13.3% (active).

Take `Cn1nnc2cc(C(=O)NCCC3=CCCCC3)ccc21`: the inhibition is 0%. As to `CNC(C)C#Cc1ccc2sc3cc(OC)c(OC)cc3c(=O)c2c1` (stereo not drawn), the inhibition is 3.07%. For the molecule `Cc1cc(C)cc(C(=O)NC2C(=O)N3C(C(=O)O)=C(CSc4nnc(C)s4)CSC23)c1` (stereo not drawn), the inhibition was -1.61%. Then `COc1cccc(NC(=O)C(Sc2nc3ccccc3c(=O)n2CC(C)C)c2ccccc2)c1` (stereo not drawn), with 2.26%; and `COc1ccc(C(=O)NCC(=O)N/N=C/c2ccc([N+](=O)[O-])o2)cc1OC`, with 9.43%; and `CCOC(=O)C1=NOC(Cn2cc(C(C)=O)c(=O)[nH]c2=O)C1` (stereo not drawn), with 3.64%.

Regarding `O=C(O)C(c1ccccc1)N1C(=O)/C(=C\c2ccc(-c3cccc(Cl)c3)o2)SC1=S` (stereo not drawn), the inhibition was 1.17%. Then `O=C(C1=C(O)C(=O)N(CCOCCO)C1c1ccccn1)c1cccs1` (stereo not drawn), with -0.51%. For `Cc1ccc(Cl)cc1NC(=S)N(CCN(C)C)Cc1cccs1`, the inhibition was 4.63%.

For `Cc1ccccc1OCC(=O)NNC(=O)c1cc(S(=O)(=O)N(C)C)ccc1N1CCCC1`, the inhibition is -1.04%. Consider `O=C1CCCC(O)=C1N=Nc1ccc2ncsc2c1`, for which the inhibition was 1.13%. `CC[C@H]1OC(=O)[C@H](C)[C@@H](O[C@H]2C[C@@](C)(OC)[C@@H](O)[C@H](C)O2)[C@H](C)[C@@H](O[C@@H]2O[C@H](C)C[C@H](N(C)C)[C@H]2O)[C@](C)(O)C[C@@H](C)[C@@H]2N[C@@H](COCCOC)O[C@H]([C@H]2C)[C@]1(C)O`: the inhibition is 41% (active). For `O=C(Nc1ccc(OC(F)(F)F)cc1)c1ccc2c(c1)no[n+]2[O-]`, the inhibition was 3.14%. The figure for `CS(=O)(=O)N(CC(=O)Nc1ccc(Cl)c(Cl)c1)C1CCCCC1` is -0.7%; for `CC(=O)c1c(C)n([O-])c2ccccc2[n+]1=O` it is 38.5% (active); for `COC(=O)C1=C(Nc2ccc(C)cc2)C=C(C)C(C(=O)OC)C1c1ccc(F)cc1` (stereo not drawn) it is 1.3%. The figure for `CCOc1cccc(/C=N/NC(=S)NCCN2CCOCC2)c1O` is -0.42%; for `CC1(C)CC(=O)c2cnc3nc4ccccc4n3c2C1` it is -0.86%. Then `COC(=O)c1cc(S(=O)(=O)Nc2ccc(C)c(F)c2)c[nH]1`, with 2.73%.

For `COC(=O)N/N=C/c1c[n+]([O-])c2ccccc2[n+]1[O-]`, the inhibition is 89.8% (active). With `Cc1nnc(SCCCCSc2nnc(C)c(=O)[nH]2)[nH]c1=O`, the inhibition was -1.42%. Then `C[C@H]1[C@H]2c3nc4ccccc4n3C[C@H]1ON2C1CCCCC1`, with 3.89%; and `O=C(OCC(=O)c1cccs1)c1ccc([N+](=O)[O-])o1`, with 16.4% (active); and `O=C(CCNS(=O)(=O)c1ccccc1)NCCSc1ccc(Br)cc1`, with -1.46%.

Regarding `Cc1ccc(C(=O)/C=C/Nc2ccc(S(=O)(=O)Nc3onc(C)c3C)cc2)cc1`, the inhibition is 12.7% (active). Consider `O=C(CSc1ccc(-c2ccccn2)nn1)Nc1ccccc1`, for which the inhibition is 12.4% (active).

Take `CCOc1ccc(NC(=O)CN(C)C(=O)Cc2sc(C)nc2-c2ccc(F)cc2)cc1OCC`: the inhibition was 1.75%. For the molecule `C=C1c2cccc(OC)c2O[C@H](C(=O)OCC)[C@@H]1CCCCCC`, the inhibition is -0.56%. As to `CCOC(=O)c1cnc(-n2nc(C)cc2C)nc1NNc1cc(C)nc(-c2ccccc2)n1`, the inhibition was 1.33%. The figure for `COc1ccc(Br)cc1/C=N/Nc1ccc(Cl)c(C(=O)O)c1` is 1.8%; for `O=C1/C(=C/c2cccs2)SC(=S)N1C1CCS(=O)(=O)C1` (stereo not drawn) it is -0.44%.

Take `O=C(Cn1cc(C(=O)c2cccs2)c2ccccc21)NCc1cccs1`: the inhibition is -0.41%. The figure for `CC1=C(C(=O)OCc2ccccc2)C(c2ccco2)n2ncnc2N1` (stereo not drawn) is 14.7% (active); for `O=C(NNC(=O)C1CCCC1)c1ccc(F)cc1` it is -2.96%; for `COc1ccc(C2/C=C\CN(CC(C)C)CC(=O)N2Cc2ccc(F)cc2)cc1` (stereo not drawn) it is 2.22%.

For `Cc1cc(=O)n2nc(N3CCCC(C(=O)NCCC4=CCCCC4)C3)sc2n1` (stereo not drawn), the inhibition is 0.49%. In the case of `CC(=O)/C(=N\Nc1ccc(Cl)cc1Cl)Sc1cccc2cccnc12`, the inhibition was -1.2%.

As for `Cc1cn(C2OC[C@@H](O)[C@@H]2CO)c(=O)[nH]c1=O` (stereo partly drawn), the inhibition was 0.5%. For `O=C1CCC(=O)N(O)CCCCCNC(=O)CCC(=O)N(O)CCCCCNC(=O)CCC(=O)N(O)CCCCCN1`, the inhibition was 35.8% (active).

For `Cc1cc(S(=O)(=O)c2cc3ccc(O)c(C)c3oc2=O)ccc1F`, the inhibition was 0.08%.

Consider `COc1ccc(N2CCN(S(=O)(=O)CCNC(=O)C34CC5CC(CC(C5)C3)C4)CC2)cc1`, for which the inhibition was 3.21%. The figure for `CSC(=S)N/N=C/c1c[nH]c2ccccc12` is 14.4% (active); for `Cc1ccc(C(=O)N/C(=C\c2cccs2)C(=O)NCCc2ccccn2)cc1C` it is -1.59%; for `CC(NC(=O)COC(=O)C1CCN(S(=O)(=O)c2ccccc2C(F)(F)F)CC1)c1ccccc1` (stereo not drawn) it is 0.81%. The figure for `O=C(OCC1O[C@@H](OC(=O)c2cc(O)c(O)c(O)c2)[C@@H](OC(=O)c2cc(O)c(O)c(O)c2)[C@@H](OC(=O)c2cc(O)c(O)c(O)c2)[C@@H]1OC(=O)c1cc(O)c(O)c(O)c1)c1cc(O)c(O)c(O)c1` (stereo partly drawn) is 27.8% (active). The figure for `Cc1nnc(NC(=O)Cn2c(=O)sc3ccccc32)s1` is 3.04%; for `COc1ccc(NC(=O)C(Br)C(C)C)cc1` (stereo not drawn) it is 0.42%. `CCOC(=O)N1CCC(Nc2c(NCCCN3CCN(c4ccc(OC)cc4)CC3)c(=O)c2=O)CC1`: the inhibition was 2.85%.

On to `CCC(=C/c1sc2ccc3ccccc3c2[n+]1C)/C=C1\Sc2ccc3ccccc3c2N1C`, for which the inhibition is 9.85%. The figure for `Cc1ccc(SCc2c(C(=O)N/N=C/c3cccnc3)nnn2-c2nonc2N)cc1` is 3.86%. On to `COc1cc(C)c(C(C)C)cc1S(=O)(=O)n1ccnc1`, for which the inhibition was 2.64%. The figure for `Cc1cc(C)c2c(c1)cc(C)c1nnc(SCC(=O)Nc3cc(C)on3)n12` is 1.96%. For `OCCNCCOc1ccc(Cl)c(Cl)c1`, the inhibition was 0.51%. The figure for `NC(=O)COC(=O)c1sc2cc(F)ccc2c1Cl` is 1.69%. Then `Cn1ccc(=Nc2ccc(NC(=O)c3ccc(N=c4ccn(C)c5ccc([N+](=O)[O-])cc45)cc3)cc2)cc1`, with 95.1% (active); and `O=c1ccc2c(-c3ccccc3S(=O)(=O)O)c3ccc(O)c(O)c3oc-2c1O`, with 22.5% (active). For the molecule `CC(=O)Nc1ccc(NC(=O)CC2CCCC2)cc1`, the inhibition was 3.59%. As to `NC(=O)NCCCC(=O)O`, the inhibition is 4.03%. With `COc1ccc(CCNC(=O)/C(C#N)=C2\N=C(NC(=O)c3cccs3)c3ccccc32)cc1`, the inhibition was 3.86%. Take `N#Cc1ccc(OCCN2C(=O)NC3(CCSC3)C2=O)cc1` (stereo not drawn): the inhibition is -2.01%.

As to `Oc1c(Br)cccc1/C=N/Nc1c(F)c(F)c(F)c(F)c1F`, the inhibition was 5.1%. For `CC(=O)Oc1ccccc1C(=O)Nc1ncc([N+](=O)[O-])s1`, the inhibition is 13.3% (active). With `CCn1c(/C=C/Nc2ccccc2)[n+](CC)c2ccc(C(=O)OCC(F)(F)F)cc21`, the inhibition is -1.7%. Then `C=CCNC(=O)c1cc(-c2ccccc2O)on1`, with 96.1% (active); and `O=C(O)c1cccc(NC(=S)N/N=C/c2c[nH]c3ccccc23)c1`, with 3.31%.

Source of the values: PubChem BioAssay AID435030 (The Scripps Research Institute Molecular Screening Center, 2010).
